A selection: hits, their analogues and other compounds. The true share with any hit is near 3.3%.
BoNT F protease: BoNT F light chain protease inhibition | hit rate 0.22% among 360,000 | inhibition, % at 10 µM | Multiplex microsphere protease cleavage assay, flow cytometry | AID 588497; in the data active = inhibition above about 35%, passing the limit was not always enough; inconclusive = no clear call, values can overlap the other calls; also: plate controls were buffer without enzyme for full effect and enzyme alone for no effect
MazF activator: activators of E. coli MazEF toxin-antitoxin RNase. FAM/BHQ RNA-DNA oligo cleavage fluorescence, 5 h. activation, % at 20 µM. AID 504720. P0AE70. hit rate 0.32% among 350,000; in the data active = activation above about 50%
SSB-PriA inh: inhibitors of Klebsiella pneumoniae PriA binding to SSB C-terminal tail; AlphaScreen SSBct-PriA binding, biotinylated peptide; inhibition, % at 33 µM; hit rate 0.6% among 430,000; AID 1272365; in the data active = inhibition mostly above about 37%, no sharp cut-off; inactive = mostly below about 20%;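 also: plate controls were negative control peptide for no effect and reference peptide for full effect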
Anthrax LF inh2: blocks Bacillus anthracis lethal factor protease | multiplex microsphere protease cleavage assay, LF | hit rate 0.12% among 360,000 | P15917 | inhibition, % at 10 µM; also: plate controls were buffer without enzyme for full effect and enzyme alone for no effect
Target sequence (P15917 whole entry, looked up): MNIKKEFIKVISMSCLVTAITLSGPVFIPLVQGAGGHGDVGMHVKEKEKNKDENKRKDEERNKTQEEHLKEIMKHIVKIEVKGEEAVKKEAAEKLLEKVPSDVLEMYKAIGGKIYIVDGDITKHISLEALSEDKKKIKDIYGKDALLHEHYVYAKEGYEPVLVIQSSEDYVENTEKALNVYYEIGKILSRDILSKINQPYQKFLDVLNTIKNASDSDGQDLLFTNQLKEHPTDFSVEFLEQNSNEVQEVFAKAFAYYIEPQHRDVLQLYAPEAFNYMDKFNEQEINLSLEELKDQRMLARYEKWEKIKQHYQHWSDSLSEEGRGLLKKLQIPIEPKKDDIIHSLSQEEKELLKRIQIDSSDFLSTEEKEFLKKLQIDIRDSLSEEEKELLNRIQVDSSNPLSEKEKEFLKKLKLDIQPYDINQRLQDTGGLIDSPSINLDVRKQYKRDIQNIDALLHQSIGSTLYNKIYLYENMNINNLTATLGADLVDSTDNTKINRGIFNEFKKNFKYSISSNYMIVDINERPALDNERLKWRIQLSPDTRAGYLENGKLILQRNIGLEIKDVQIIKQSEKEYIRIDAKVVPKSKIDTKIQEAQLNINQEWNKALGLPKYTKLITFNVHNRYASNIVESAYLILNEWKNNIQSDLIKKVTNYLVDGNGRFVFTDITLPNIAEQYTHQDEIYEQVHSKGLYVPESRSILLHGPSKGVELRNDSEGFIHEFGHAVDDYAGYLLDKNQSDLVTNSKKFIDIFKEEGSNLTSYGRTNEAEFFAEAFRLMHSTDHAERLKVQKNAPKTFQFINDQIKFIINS
Autofluor counter: counter-screen for toxin protease inhibitors: compound fluorescence; compound autofluorescence counterscreen, microsphere flow cytometry; active compounds read high; fluorescence intensity (concentration not given with the values); hit rate 3.1% among 360,000; AID 624483; in the data active = fluorescence intensity above about 16000; inconclusive = no clear call, values can overlap the other calls
BoNT A protease: inhibitors of Botulinum neurotoxin A light chain protease. inhibition, % at 10 µM. multiplex microsphere protease substrate cleavage, flow cytometry. AID 588499. hit rate 0.17% among 360,000; also: plate controls were buffer without enzyme for full effect and enzyme alone for no effect
An asterisk follows results filed as active; ? = inconclusive; . = not tested or not shown; ! = a repeat was not active. Rule as the data show it, unless noted: active = inhibition above about 30%; inconclusive = no clear call, values can overlap the other calls; inactive = below that.

SMILES | BoNT F protease | MazF activator | SSB-PriA inh | Anthrax LF inh2 | Autofluor counter | BoNT A protease
COc1ccc(S(=O)(=O)N2CCN=C2SCc2c(F)cccc2Cl)cc1 | . | . | -8 | . | . | .
COc1ccc(-c2c(C)nn3c(N4CCC(C(=O)NCCN(C)C)CC4)cc(C)nc23)cc1OC | -2 | 8 | 14 | -2 | 23368* | -2
COCCCn1c(SCc2cc(=O)[nH]c3ccccc23)nnc1-c1ccco1 | -26 | 1 | -11 | -5 | 4235 | -2
Cc1ccc2nc(CSc3nnc(-c4ccco4)n3-c3ccccc3)cc(=O)n2c1 | 1 | -14 | 1 | -1 | 22931* | 0
COC(=O)CC(C(=O)OC)N1CCN(c2ccc(F)cc2)CC1 (configuration not stated) | . | . | -3 | . | . | .
O=C(CSc1nccn1-c1cccc(C(=O)NCc2ccco2)c1)Nc1ccc(Cl)cc1F | . | . | 37* | . | . | .
O=C(COc1ccccc1)Nc1noc2ncccc12 | . | . | -20 | . | . | .
FC(F)(F)c1nc2ccccc2nc1NN=Cc1ccccc1 | . | . | 60* | . | . | .
COc1cccc(-n2nnc3c(=O)n(Cc4ccc(Br)cc4)cnc32)c1 | -6 | 0 | -11 | -4 | 21527* | -5
CCOC(=O)c1ccc(NC(=O)c2ccccc2SC)cc1 | . | . | -1 | . | . | .
CC1(C)CC(NCCN2CCN(C3=CC(=C(C#N)C#N)CC(C)(C)C3)CC2)=CC(=C(C#N)C#N)C1 | -8 | -8 | -10 | 0 | 4513 | 0
O=C(NCc1cncc(-c2ccsc2)c1)c1ccc(-n2cccc2)cc1 | . | . | -12 | . | . | .
CN(C)c1nc(NS(=O)(=O)c2ccc(Cl)cc2)nc(N(C)C)n1 | -3 | 4 | 1 | -3 | 16435* | 0
COC[C@H]1OC(=O)c2coc3c2[C@@]1(C)C1=C(C3=O)[C@@H]2CCC(=O)[C@@]2(C)C[C@H]1OC(C)=O | 2 | 67* | -16 | -3 | 2683 | 0
Cn1c(=O)c(-c2ccccc2)c(O)c2ccccc21 | -1 | -2 | -1 | -1 | 2045 | 0
COc1ccc(C2CC(c3ccc(Cl)cc3)Nc3nc(NC(=O)c4ccco4)nn32)cc1 (configuration not stated) | -8 | 160* | -3 | -2 | 2483 | 0
COc1ccc(OC)c(C2=NOC(C(=O)Nc3ccccc3SC)C2)c1 (configuration not stated) | -9 | -11 | -8 | 6 | 4527 | 0
CCOC(=O)CCCc1c[nH]c2ccccc12 | 4 | -7 | 0 | -1 | 21767* | 5
O=C(NCCn1nc(-c2cccs2)ccc1=O)c1ncc(-c2ccccc2)o1 | . | . | 2 | . | . | .
CC1CN(S(=O)(=O)c2ccc(C(C)(C)C)cc2)CC(C)O1 (configuration not stated) | . | . | 4 | . | . | .
Cn1cc(Br)c(C(=O)NC2C3CC4CC(C3)CC2C4)n1 (configuration not stated) | -3 | -7 | -7 | -1 | 20443* | ?
CCOC(=O)c1sc(NC(=O)c2ccc(CC)s2)nc1C | 2 | 2 | -4 | -2 | 19861* | 2
Cc1onc(-c2c(F)cccc2Cl)c1C(=O)Nc1cccc2nsnc12 | 1 | 4 | -56 | -1 | 22508* | 1
O=C1CC(N(C(=O)c2ccco2)c2ccc(F)cc2)C(=O)N1c1ccc(F)cc1 (configuration not stated) | 11 | 1 | -6 | 1 | 19184* | ?
CC(C)(C)C(=O)Nc1ccc(Oc2ccc3c(c2)C(=O)N(c2ccc(O)cc2)C3=O)cc1 | ? | 3 | -4 | ? | ? | ?
SMILES | BoNT F protease | MazF activator | SSB-PriA inh | Anthrax LF inh2 | Autofluor counter | BoNT A protease
CSc1ccccc1-n1nnnc1SCC(=O)NCc1cccs1 | ? | -4 | -10 | -18 | 5236 | -2
O=S(=O)(c1cccs1)N1CCN(c2ccccn2)CC1 | -1 | 4 | 7 | -3 | 22816* | 0
Cc1nc2sc(C)c(C)n2c(=O)c1NC(=O)C(C)C | . | . | 1 | . | . | .
O=C(O)CCC(=NNC(=O)c1cccs1)c1ccccc1 | . | . | -14 | . | . | .
CCCCOC(=O)CCN1C(=O)/C(=C2\SC(=S)N(CCC(=O)OCCCC)C2=O)SC1=S | -1 | 8 | 3 | 15 | 2108 | 30*
O=C(NCC1CCCO1)c1ccc(Br)o1 (configuration not stated) | 0 | -18 | -1 | -2 | 4361 | 0
CCOC(=O)Cn1c(-c2ccccn2)nc2ccccc21 | 1 | 1 | -4 | -2 | 2364 | 0
Cc1cc(C)c(NC(=O)CN2CCN3CCCC3C2)c(C)c1 (configuration not stated) | -7 | 3 | 0 | 0 | 21570*! | 0
O=C(NN1C(=O)/C(=C/c2cccs2)SC1=S)c1ccccc1 | 41* | -4 | 4 | 22 | 8439 | 10
Cc1ccc(NC(=S)N(CCCN2CCOCC2)Cc2ccccn2)cc1 | 0 | -2 | 0 | -1 | 8443 | 0
CCOC(=O)N1CCC(NC(=O)C2CN(c3ncnc4c3nnn4CC)C2)CC1 | . | . | -4 | . | . | .
O=C(CSc1ccc(S(=O)(=O)c2ccccc2)nn1)Nc1cccc(Br)c1 | . | . | -6 | . | . | .
O=C(c1cc(=O)c2ccccc2o1)N(Cc1ccccc1)C1CCS(=O)(=O)C1 (configuration not stated) | 0 | 9 | 1 | 4 | 5931 | 2
CCOC(=O)N1CCN(C(=O)COc2ccc(S(=O)(=O)NCc3ccccc3)cc2)CC1 | -1 | -2 | -13 | -2 | 17159* | -1
Cc1c(Cl)cccc1NC(=O)CCC(=O)NNC(=O)c1ccco1 | -2 | -3 | -6 | 0 | 16503* | -1
CCCCOc1ccc(-c2nnn(CC(=O)NCCc3c[nH]c4ccccc34)n2)cc1 | -6 | -11 | -7 | -3 | 23887* | ?
CCc1ccc2oc(C(=O)NCc3ccncc3)c(C)c2c1 | 7 | 6 | -11 | -11 | 16440* | 10
O=C(O)c1ccc2nc(C(F)(F)F)[nH]c2c1 | -5 | 8 | -14 | 0 | 21497* | ?
CN(C)CCCN(C(=O)c1ccc(S(=O)(=O)N2CCc3ccccc32)cc1)c1nc2ccc(Cl)cc2s1 | 0 | -67 | -2 | -3 | 6728 | 0
c1ccc(-c2csc3ncnc(NCCCN4CCOCC4)c23)cc1 | 3 | 4 | 0 | 3 | 2740 | 0
CC1(C)CC(=O)C2=C(C1)N(Cc1ccco1)C(=O)C2(NC(=O)c1cccnc1)C(F)(F)F (configuration not stated) | -1 | 9 | 2 | -3 | 20736* | ?
O=[N+]([O-])c1ccc(N2CCCCC2)cc1N1CCOCC1 | -5 | 0 | 27 | -2 | 2152 | -1
CCC(Sc1nncn1C)C(=O)Nc1nnc(-c2cccc([N+](=O)[O-])c2)s1 (configuration not stated) | . | . | 2 | . | . | .
CC(C)C(c1nnnn1C1CCCCC1)N1CCCc2ccccc21 (configuration not stated) | -4 | -3 | -16 | 0 | 3352 | 0
COC(=O)Nc1ccc(S(=O)(=O)Nc2cccc3ccccc23)cc1 | 0 | -5 | -7 | -9 | 21995* | ?
SMILES | BoNT F protease | MazF activator | SSB-PriA inh | Anthrax LF inh2 | Autofluor counter | BoNT A protease
CCCN1CCCc2cc(CCNC(=O)CC(C)C)ccc21 | . | . | 55 | . | . | .
Cc1ccc(C2C(C(=O)c3ccco3)=C(O)C(=O)N2c2ncccn2)cc1 (configuration not stated) | ? | -2 | 3 | 10 | ? | 0
COc1ccc(-c2cc(CCCC(=O)NCCc3ccccc3)no2)cc1 | -4 | -2 | -12 | -2 | 3846 | 0
Cn1c2c(c(=O)n(C)c1=O)C(C(F)(F)F)(C(F)(F)F)N=C(c1ccccc1Cl)N2 | 2 | -5 | 2 | 3 | 9376 | 0
Cc1cc(N2C(=O)C(O)=C(C(=O)c3cccs3)C2c2ccccc2)no1 (configuration not stated) | -7 | 4 | -6 | -2 | 17508* | -3
O=C(Nc1ccccc1N1CCCCC1)c1ccccc1F | -5 | 0 | -52 | -2 | 23407* | -1

Screens: PubChem, several laboratories
